Test results reported in a collection of fitness landscapes (doi:10.1016/j.celrep.2020.107928).
The full ranking holds about 81,000 sequences; the median of “one-hybrid fitness for binding NBS DNA” is about -0.1, and the highest 2% start at about 0.36. The full list was thinned out, with the highest values kept by preference.

B1: Caulobacter ParB omega fusion; a variant is named by its letters at X, in order, B8GW30 (parent)
chain: MESVVVGEPGMSEGRRGLGRGLSALLGEVDAAPAQAPGEQLGGSREAPIEILQRNPDQPRRTFREEDLEDLSNSIREKGVLQPILVRPSPDTAGEYQIVAGERAWRAAQRAGLKTVPIMVRELDDLAVLEIGIIENVQRADLNVLEEALSYKVLMEKFERTQENIAQTIGKSXSHVANXMRLLXLPDEVQSYLVSGELTAXHARAIAAAADPVALAKQIIEGGLSVRETEALARKAPNLSAGKSKGGRPPRVKDTDTQALESDLSSVLGLDVSIDHRGSTGTLTITYATLEQLDDLCNRLTRGI

Variants of: B1
Test: one-hybrid fitness for binding NBS DNA (the Noc-binding site; scaled: cognate 1, non-cognate 0); higher = stronger binding
Settings: with NBS DNA site
How it was run: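 On M9-minus-histidine containing 0.1 mM IPTG and 5 mM 3-AT, E. coli USO cells with a HIS3 reporter, site 19 bp from the promoter, grew 48 hours at 37°C to select Caulobacter ParB libraries randomised at four specificity codons. Plasmids from before and after were Illumina-sequenced, with three replicate libraries pooled and variants under 10 reads left out. Fitness is the log change in variant-to-wild-type read ratio, rescaled against cognate and non-cognate.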

Variant | one-hybrid fitness for binding NBS DNA
NCKE | ≤ 0.2
GYMR | ≤ 0.2
VACG | ≤ 0.2
GAQH | ≤ 0.2
LKVD | ≤ 0.2
RFFR | ≤ 0.2
RKAR | 0.597
RCFR | 0.376
RKAN | ≤ 0.2
RKFK | ≤ 0.2
RKFR | 0.443
RKFQ | ≤ 0.2
RPFR | ≤ 0.2
RKAH | 0.322
PSEM | ≤ 0.2
VQGT | ≤ 0.2
EMAT | ≤ 0.2
MADF | ≤ 0.2
PISS | ≤ 0.2
CTLV | ≤ 0.2
YGYV | ≤ 0.2

Variant | one-hybrid fitness for binding NBS DNA
RTVK | ≤ 0.2
RTKT | 0.724
RTVT | 0.393
RTKQ | 0.356
RTVD | ≤ 0.2
RTKC | 0.31
EDMY | ≤ 0.2
WWLN | ≤ 0.2
RCEN | ≤ 0.2
DHID | ≤ 0.2
PMHC | ≤ 0.2
TEPL | ≤ 0.2
PAKT | ≤ 0.2
PFVA | ≤ 0.2
GVMR | ≤ 0.2
QQVN | ≤ 0.2
KQKT | 0.222
QQVT | 0.393
QQKF | 0.356
QQKT | 0.811
QQVP | ≤ 0.2

Variant | one-hybrid fitness for binding NBS DNA
DFWV | ≤ 0.2
PKQR | ≤ 0.2
TNGR | ≤ 0.2
DAAG | ≤ 0.2
CWHR | ≤ 0.2
QAGS | 0.342
QLGH | ≤ 0.2
QLGT | 0.369
QAGT | 0.37
QAGN | ≤ 0.2
QSGT | 0.385
QTGY | 0.312
QTGQ | 0.27
QTGT | 0.64
QSGN | ≤ 0.2
QSGD | ≤ 0.2
QLGS | 0.322
DRLC | ≤ 0.2
AHIW | ≤ 0.2
CMMG | ≤ 0.2
SQTP | ≤ 0.2

Variant | one-hybrid fitness for binding NBS DNA
CRSF | ≤ 0.2
KPEL | ≤ 0.2
QPGT | ≤ 0.2
QHGP | ≤ 0.2
QIGT | 0.331
QHGS | 0.343
QHGT | 0.385
QCGT | 0.558
LTNG | ≤ 0.2
SHCL | ≤ 0.2
DTQK | ≤ 0.2
GMQY | ≤ 0.2
SYPN | ≤ 0.2
QRIH | 0.335
QRPS | 0.461
QRPD | ≤ 0.2
QRIN | ≤ 0.2
QRPP | ≤ 0.2
QRIS | 0.546
TLDA | ≤ 0.2
VTHW | ≤ 0.2
